Measured values published in PubChem BioAssay (EPA / NIEHS).
Activity calls are given as the source filed them. How the source made its calls: active means hit-call score of the fitted dose curve at least 0.9, where 1 is the maximum; inactive means score below 0.9.

System: not listed separately
Assay: ATG_Sox_CIS: Attagene CIS-FACTORIAL HepG2 Assay for human SRY-box transcription factor (SOX) (AID 2282960)
Settings: HepG2 Attagene cis-factorial SOX reporter, mRNA; actives raise or lower the signal
Method in brief: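 HepG2 cells transiently transfected with multiple cis-regulated reporter units, then dosed for 24 h. Reporter mRNA quantified by RT-PCR, fluorescent labelling, HpaI digestion and capillary electrophoresis; bidirectional fit versus DMSO.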

outcome, inactive:
N#[N+]c1ccc2c(S(=O)(=O)[O-])cccc2c1O, COCc1c(C(C)C)nc(C(C)C)c(/C=C/[C@@H](O)C[C@@H](O)CC(=O)O)c1-c1ccc(F)cc1, CCC(CO)CO, O=S(=O)(O)c1cc(S(=O)(=O)O)c2ccc3c(S(=O)(=O)O)cc(S(=O)(=O)O)c4ccc1c2c43, NC(=O)N=NC(N)=O, CCCCC(CC)COC(=O)c1ccccc1 (stereo not given), Oc1ccc(Cl)cc1Cc1cc(Cl)ccc1O, CCCOCCOCCOCCO, Cc1ccc2c(c1)C(=O)c1ccccc1C2=O, CC(C)c1ccc(C=O)cc1, [Cl][Nd]([Cl])[Cl], O=Cc1ccc(CO)o1, CCN(CC#N)c1cccc(C)c1, CCC(C)C=O (stereo not given), CCc1c(C(=O)O)c(=O)cnn1-c1ccc(Cl)cc1, Nc1ccc(N)c(Cl)c1, CC(=O)OCC(C)OC(C)=O (stereo not given), NC(=O)OCC(COC(N)=O)c1ccccc1, c1ccc(-c2ccccn2)nc1, C=CC(C)(C)C, CC(C)(Oc1ccc(C2CC2(Cl)Cl)cc1)C(=O)O (stereo not given), CCCCCCCCCCCCCCCC(=O)OCC, CCO[Si](CCCN=C=O)(OCC)OCC, C=CCCCCCCCCC(=O)OCCCC, C=C(C)CCO, CCCc1ccc(OC)cc1, COC(=O)/C=C\C(=O)O, CCC(CC)C(=O)O, C=C(C)[C@H]1CC=C(C)CC1, O=C(Cl)c1cc(C(=O)Cl)cc(C(=O)Cl)c1, CCCCC(CC)COC(=O)c1ccccc1O (stereo not given), NC(=O)NNC(N)=O, CCCC(=O)OCc1ccccc1, CCCOC(=O)CCCCC(=O)OCCC, SCCc1cnccn1, CC[C@H]1OC(=O)[C@H](C)[C@@H](O[C@H]2C[C@@](C)(OC)[C@@H](O)[C@H](C)O2)[C@H](C)[C@@H](O[C@@H]2O[C@H](C)C[C@H](N(C)C)[C@H]2O)[C@](C)(O)C[C@@H](C)C(=NOCOCCOC)[C@H](C)[C@@H](O)[C@]1(C)O, COC(=O)C1=C(C)NC(C)=C(C(=O)OCC(C)C)C1c1ccccc1[N+](=O)[O-] (stereo not given), O=C(O)Cc1c(Cl)ccc(Cl)c1Cl

AC50, active:
Cc1ccc([N+](=O)[O-])cc1S(=O)(=O)O 180 µM, c1cc(N(CC2CO2)CC2CO2)ccc1OCC1CO1 (stereo not given) 58.5 µM

Target: Transcription factor Sp1 (Homo sapiens) (UniProt P08047)
Assay: ATG_Sp1_CIS: Attagene CIS-FACTORIAL HepG2 Assay for human Specificity Protein 1 (Sp1) (AID 2282961)
Settings: HepG2 Sp1 cis-reporter transcription, actives raise or lower the signal
Method in brief: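 HepG2 cells transiently transfected with multiplexed cis-regulated reporter constructs, chemical exposure 24 h. Reporter mRNA quantified by RT-PCR with capillary electrophoresis; bidirectional fit relative to DMSO.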

Sequence of Transcription factor Sp1 (Homo sapiens) (P08047 whole entry, looked up): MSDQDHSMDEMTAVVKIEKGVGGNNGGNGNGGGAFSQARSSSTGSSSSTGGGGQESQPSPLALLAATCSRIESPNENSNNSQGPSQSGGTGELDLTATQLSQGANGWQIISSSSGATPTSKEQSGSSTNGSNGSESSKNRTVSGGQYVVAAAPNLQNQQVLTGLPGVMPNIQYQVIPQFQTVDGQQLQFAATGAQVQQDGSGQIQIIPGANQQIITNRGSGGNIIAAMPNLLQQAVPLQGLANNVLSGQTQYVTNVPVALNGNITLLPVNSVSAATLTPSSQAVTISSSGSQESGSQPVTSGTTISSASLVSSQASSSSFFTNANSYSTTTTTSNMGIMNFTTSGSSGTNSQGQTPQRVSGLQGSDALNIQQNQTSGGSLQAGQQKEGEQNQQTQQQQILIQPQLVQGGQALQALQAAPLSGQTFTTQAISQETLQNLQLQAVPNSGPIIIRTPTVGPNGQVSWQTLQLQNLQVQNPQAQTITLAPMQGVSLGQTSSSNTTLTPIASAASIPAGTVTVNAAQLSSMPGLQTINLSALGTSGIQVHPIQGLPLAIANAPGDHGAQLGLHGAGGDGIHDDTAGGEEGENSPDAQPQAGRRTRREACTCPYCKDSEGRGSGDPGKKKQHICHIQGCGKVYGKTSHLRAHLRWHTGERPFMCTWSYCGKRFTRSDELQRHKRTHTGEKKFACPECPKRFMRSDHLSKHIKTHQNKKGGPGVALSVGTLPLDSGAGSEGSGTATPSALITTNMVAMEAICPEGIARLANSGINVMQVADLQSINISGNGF

outcome, inactive:
N#[N+]c1ccc2c(S(=O)(=O)[O-])cccc2c1O, COCc1c(C(C)C)nc(C(C)C)c(/C=C/[C@@H](O)C[C@@H](O)CC(=O)O)c1-c1ccc(F)cc1, CCC(CO)CO, O=S(=O)(O)c1cc(S(=O)(=O)O)c2ccc3c(S(=O)(=O)O)cc(S(=O)(=O)O)c4ccc1c2c43, NC(=O)N=NC(N)=O, CCCCC(CC)COC(=O)c1ccccc1 (stereo not given), Oc1ccc(Cl)cc1Cc1cc(Cl)ccc1O, CCCOCCOCCOCCO, Cc1ccc2c(c1)C(=O)c1ccccc1C2=O, CC(C)c1ccc(C=O)cc1, [Cl][Nd]([Cl])[Cl], O=Cc1ccc(CO)o1, CCN(CC#N)c1cccc(C)c1, CCC(C)C=O (stereo not given), CCc1c(C(=O)O)c(=O)cnn1-c1ccc(Cl)cc1, Nc1ccc(N)c(Cl)c1, CC(=O)OCC(C)OC(C)=O (stereo not given), NC(=O)OCC(COC(N)=O)c1ccccc1, c1ccc(-c2ccccn2)nc1, C=CC(C)(C)C, CC(C)(Oc1ccc(C2CC2(Cl)Cl)cc1)C(=O)O (stereo not given), CCCCCCCCCCCCCCCC(=O)OCC, CCO[Si](CCCN=C=O)(OCC)OCC, C=CCCCCCCCCC(=O)OCCCC, C=C(C)CCO, CCCc1ccc(OC)cc1, COC(=O)/C=C\C(=O)O, CCC(CC)C(=O)O, C=C(C)[C@H]1CC=C(C)CC1, O=C(Cl)c1cc(C(=O)Cl)cc(C(=O)Cl)c1, CCCCC(CC)COC(=O)c1ccccc1O (stereo not given), NC(=O)NNC(N)=O, CCCC(=O)OCc1ccccc1, CCCOC(=O)CCCCC(=O)OCCC, SCCc1cnccn1, CC[C@H]1OC(=O)[C@H](C)[C@@H](O[C@H]2C[C@@](C)(OC)[C@@H](O)[C@H](C)O2)[C@H](C)[C@@H](O[C@@H]2O[C@H](C)C[C@H](N(C)C)[C@H]2O)[C@](C)(O)C[C@@H](C)C(=NOCOCCOC)[C@H](C)[C@@H](O)[C@]1(C)O, COC(=O)C1=C(C)NC(C)=C(C(=O)OCC(C)C)C1c1ccccc1[N+](=O)[O-] (stereo not given), O=C(O)Cc1c(Cl)ccc(Cl)c1Cl

AC50, active:
Cc1ccc([N+](=O)[O-])cc1S(=O)(=O)O 156 µM, c1cc(N(CC2CO2)CC2CO2)ccc1OCC1CO1 (stereo not given) 56.9 µM
